These results are taken from ChEMBL document CHEMBL3988442, “University of Dundee, Small-Polar-MMV Screening Library” (2021).

What all share (set-up): scale not given: direction of the effect not stated beside the values
For assay [1], the target named is Protein translocase subunit SecA (Escherichia coli (strain K12)) (UniProt P10408). As to the kind of experiment: Assay to Identify E. coli SecA ATPase Inhibitors. Type of assay: functional. The conditions noted are these: 30 µM.
The target in assay [2] is T1, Ubiquitin-activating enzyme e1, putative (Leishmania donovani (strain BPK282A1)) (UniProt E9BSI1).
T1 sequence (whole entry): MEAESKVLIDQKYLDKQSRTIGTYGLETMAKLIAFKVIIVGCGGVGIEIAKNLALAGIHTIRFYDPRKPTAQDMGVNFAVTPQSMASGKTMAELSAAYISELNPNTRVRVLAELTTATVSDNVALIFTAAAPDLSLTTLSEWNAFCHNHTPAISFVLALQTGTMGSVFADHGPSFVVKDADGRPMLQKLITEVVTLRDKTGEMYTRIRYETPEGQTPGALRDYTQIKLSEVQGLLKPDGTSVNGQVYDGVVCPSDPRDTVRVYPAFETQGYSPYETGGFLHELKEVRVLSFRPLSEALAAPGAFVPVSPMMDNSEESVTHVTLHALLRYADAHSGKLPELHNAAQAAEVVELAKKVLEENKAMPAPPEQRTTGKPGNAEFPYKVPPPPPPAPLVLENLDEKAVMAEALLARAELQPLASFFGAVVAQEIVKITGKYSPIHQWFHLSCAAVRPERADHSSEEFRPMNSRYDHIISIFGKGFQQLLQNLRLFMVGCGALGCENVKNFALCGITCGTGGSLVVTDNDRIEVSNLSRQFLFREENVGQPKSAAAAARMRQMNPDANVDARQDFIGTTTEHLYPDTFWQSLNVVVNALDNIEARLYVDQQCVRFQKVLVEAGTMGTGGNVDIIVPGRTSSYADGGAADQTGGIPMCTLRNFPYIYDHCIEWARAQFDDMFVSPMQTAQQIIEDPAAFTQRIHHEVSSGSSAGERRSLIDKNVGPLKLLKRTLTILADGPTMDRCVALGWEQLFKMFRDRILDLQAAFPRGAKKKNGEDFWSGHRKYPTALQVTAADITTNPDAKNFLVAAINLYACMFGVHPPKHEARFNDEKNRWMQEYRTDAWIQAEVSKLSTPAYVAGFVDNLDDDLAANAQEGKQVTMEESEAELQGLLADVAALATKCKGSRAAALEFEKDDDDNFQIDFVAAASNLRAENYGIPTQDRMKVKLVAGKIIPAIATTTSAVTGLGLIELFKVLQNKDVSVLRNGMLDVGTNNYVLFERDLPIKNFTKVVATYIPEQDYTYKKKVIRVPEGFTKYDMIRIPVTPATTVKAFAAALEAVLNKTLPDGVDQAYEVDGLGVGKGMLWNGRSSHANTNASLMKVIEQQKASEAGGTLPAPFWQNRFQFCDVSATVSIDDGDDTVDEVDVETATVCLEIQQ
Kind of assay: Leishmania donovani Ubiquitin Activating Enzyme (LdE1). The note with it: 30 µM. Type of assay: functional.

Assay [3] has as its target AMP-activated protein kinase, AMPK (Homo sapiens) (UniProt P54646+O43741+P54619+Q9UGJ0+Q9Y478+Q13131+Q9UGI9). Kind of assay: AMP-dependent Kinase enzyme assay. An in vitro enzyme assay that detects ADP turnover that is directly proportional to AMPK activity. This uses naive AMPK that is activated during the assay with MK-8722. Type of assay: functional. The conditions noted are these: 30 µM.

Assay [4] has as its target Sialic acid-binding Ig-like lectin 9 (Homo sapiens) (UniProt Q9Y336). Kind of assay: Hs-Siglec9 ALPHAscreen SOP 20170721. The conditions noted are these: 10 µM. For orientation: In Alpha technology, singlet oxygen from a donor bead excites a nearby acceptor bead.
Assay [5] has as its system Trypanosoma cruzi. As to the kind of experiment: Trypanosoma cruzi phosphomannomutase and mannose-1-phosphate guanylyltransferase assay. The note with it: 10 µM. Format: functional.
Assay [6] concerns the target T2, Arginase-2, mitochondrial (Homo sapiens) (UniProt P78540).
T2 sequence (whole entry): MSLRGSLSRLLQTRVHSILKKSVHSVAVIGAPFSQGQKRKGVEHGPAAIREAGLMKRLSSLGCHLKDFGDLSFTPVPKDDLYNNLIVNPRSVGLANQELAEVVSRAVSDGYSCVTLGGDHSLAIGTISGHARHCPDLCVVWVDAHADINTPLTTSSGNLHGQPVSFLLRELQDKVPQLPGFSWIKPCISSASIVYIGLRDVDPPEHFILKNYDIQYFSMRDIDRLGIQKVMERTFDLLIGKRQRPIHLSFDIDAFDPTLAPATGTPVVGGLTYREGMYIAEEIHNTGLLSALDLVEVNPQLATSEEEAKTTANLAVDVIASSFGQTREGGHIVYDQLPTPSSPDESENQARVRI
Kind of assay: in vitro enzyme assay to detect the production of urea directly proportional to the activity of Arginase II. Also: in the data most compounds retested in dose-response had high values. Type of assay: functional. The note with it: 33.3 µM.

For assay [7], the target named is T3, Proteasome subunit beta (Trypanosoma cruzi) (UniProt O96673).
T3 sequence (whole entry): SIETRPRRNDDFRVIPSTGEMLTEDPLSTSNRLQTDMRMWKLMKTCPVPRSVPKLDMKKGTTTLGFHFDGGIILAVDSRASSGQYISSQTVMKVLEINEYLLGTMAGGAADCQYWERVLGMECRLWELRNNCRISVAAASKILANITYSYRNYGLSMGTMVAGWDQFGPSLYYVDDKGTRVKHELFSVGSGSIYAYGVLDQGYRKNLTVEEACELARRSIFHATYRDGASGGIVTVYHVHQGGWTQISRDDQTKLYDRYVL
As to the kind of experiment: Trypanosoma cruzi proteasome chymotrypsin-like activity (TcProtChymo) assay. Also: in the data most compounds retested in dose-response had high values. Type of assay: functional. The conditions noted are these: 9.37 µM.

Assay [8] is filed under the species Homo sapiens. As to the kind of experiment: To identify inhibition of the IFN signalling (Jak-Stat) pathway via expression of an eGFP reporter gene under the control of an IFN-stimulated response element (ISRE) containing MxA promoter. Format: functional. The conditions noted are these: 30 µM.
The target of assay [9] is T4, Tyrosyl-tRNA synthetase, putative (Trypanosoma cruzi (strain CL Brener)) (UniProt Q4DSP6).
T4 sequence (whole entry): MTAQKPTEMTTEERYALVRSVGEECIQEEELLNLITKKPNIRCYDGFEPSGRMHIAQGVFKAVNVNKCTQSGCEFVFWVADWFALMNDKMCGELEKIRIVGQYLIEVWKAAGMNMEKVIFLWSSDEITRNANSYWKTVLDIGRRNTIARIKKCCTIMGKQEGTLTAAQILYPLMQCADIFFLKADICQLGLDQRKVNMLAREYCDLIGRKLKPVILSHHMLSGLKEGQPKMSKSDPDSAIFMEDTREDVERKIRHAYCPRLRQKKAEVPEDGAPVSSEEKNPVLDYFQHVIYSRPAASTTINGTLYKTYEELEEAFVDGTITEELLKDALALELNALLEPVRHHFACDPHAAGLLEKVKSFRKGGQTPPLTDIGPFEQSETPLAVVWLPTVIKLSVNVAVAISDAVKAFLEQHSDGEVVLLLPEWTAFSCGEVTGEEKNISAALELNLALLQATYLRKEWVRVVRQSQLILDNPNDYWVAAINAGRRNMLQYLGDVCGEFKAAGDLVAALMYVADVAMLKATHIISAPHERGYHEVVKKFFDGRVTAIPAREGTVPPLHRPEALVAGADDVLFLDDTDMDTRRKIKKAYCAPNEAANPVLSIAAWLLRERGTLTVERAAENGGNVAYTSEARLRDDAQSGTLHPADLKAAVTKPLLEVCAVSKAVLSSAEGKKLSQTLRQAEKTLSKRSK
As to the kind of experiment: Trypanosoma cruzi tyrosyl tRNA synthetase (TcYRS) _High Tyrosine SOP. Also: in the data most compounds retested in dose-response had high values. Type of assay: functional. The note with it: 30 µM.

The target of assay [10] is T4, Tyrosyl-tRNA synthetase, putative (Trypanosoma cruzi (strain CL Brener)). As to the kind of experiment: Trypanosoma cruzi tyrosyl tRNA synthetase (TcYRS) SOP. Format: functional. The conditions noted are these: 30 µM.
Assay [11] deals with Chromo domain-containing protein 1 (Saccharomyces cerevisiae (strain ATCC 204508 / S288c) (Baker's yeast)) (UniProt P32657). Kind of assay: ScCHD-1 Enzyme Inhibition Assay. Also: in the data most compounds retested in dose-response had high values. The conditions noted are these: 30 µM. Format: functional.

For some of these results: Entries with a potency or affinity are not part of this list.

Chain of Chromo domain-containing protein 1 (Saccharomyces cerevisiae (strain ATCC 204508 / S288c) (Baker's yeast)) (P32657 whole entry, the tested form may be a part): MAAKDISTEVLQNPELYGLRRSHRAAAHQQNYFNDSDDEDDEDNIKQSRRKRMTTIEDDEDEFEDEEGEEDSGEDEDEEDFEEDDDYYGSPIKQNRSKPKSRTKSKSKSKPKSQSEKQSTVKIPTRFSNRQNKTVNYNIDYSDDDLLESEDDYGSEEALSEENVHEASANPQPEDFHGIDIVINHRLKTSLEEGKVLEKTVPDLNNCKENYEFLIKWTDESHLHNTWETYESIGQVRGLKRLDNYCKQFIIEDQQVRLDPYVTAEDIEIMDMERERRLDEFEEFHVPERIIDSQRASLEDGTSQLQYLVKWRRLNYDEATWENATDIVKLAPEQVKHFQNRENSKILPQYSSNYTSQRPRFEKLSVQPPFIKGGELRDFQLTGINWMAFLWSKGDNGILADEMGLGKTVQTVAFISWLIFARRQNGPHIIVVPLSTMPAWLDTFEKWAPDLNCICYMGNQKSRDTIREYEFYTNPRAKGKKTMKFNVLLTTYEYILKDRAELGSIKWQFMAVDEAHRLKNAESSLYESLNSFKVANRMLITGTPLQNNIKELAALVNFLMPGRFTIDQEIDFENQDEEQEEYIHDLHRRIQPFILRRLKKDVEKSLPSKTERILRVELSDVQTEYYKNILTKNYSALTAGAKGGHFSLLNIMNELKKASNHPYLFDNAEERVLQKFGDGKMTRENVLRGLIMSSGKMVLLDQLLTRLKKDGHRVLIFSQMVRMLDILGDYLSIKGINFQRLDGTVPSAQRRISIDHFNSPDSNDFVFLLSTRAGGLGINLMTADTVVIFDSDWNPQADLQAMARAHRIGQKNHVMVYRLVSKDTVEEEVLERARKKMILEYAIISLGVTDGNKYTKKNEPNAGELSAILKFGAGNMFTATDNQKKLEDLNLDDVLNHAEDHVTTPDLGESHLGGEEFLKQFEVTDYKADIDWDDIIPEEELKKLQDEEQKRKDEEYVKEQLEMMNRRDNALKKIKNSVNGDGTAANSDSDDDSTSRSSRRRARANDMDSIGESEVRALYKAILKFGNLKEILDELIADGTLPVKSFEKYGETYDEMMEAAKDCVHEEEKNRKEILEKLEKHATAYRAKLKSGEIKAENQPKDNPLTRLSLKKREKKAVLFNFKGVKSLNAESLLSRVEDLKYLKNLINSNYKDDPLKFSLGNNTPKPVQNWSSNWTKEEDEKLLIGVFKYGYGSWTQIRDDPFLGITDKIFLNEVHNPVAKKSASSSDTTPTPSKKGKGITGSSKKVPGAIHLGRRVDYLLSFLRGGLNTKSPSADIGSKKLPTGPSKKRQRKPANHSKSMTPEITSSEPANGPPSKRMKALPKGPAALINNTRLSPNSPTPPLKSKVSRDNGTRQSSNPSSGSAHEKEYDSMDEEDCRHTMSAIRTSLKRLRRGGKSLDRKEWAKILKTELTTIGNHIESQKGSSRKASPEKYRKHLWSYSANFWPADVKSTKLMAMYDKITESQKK
Chain of Sialic acid-binding Ig-like lectin 9 (Homo sapiens) (Q9Y336 whole entry): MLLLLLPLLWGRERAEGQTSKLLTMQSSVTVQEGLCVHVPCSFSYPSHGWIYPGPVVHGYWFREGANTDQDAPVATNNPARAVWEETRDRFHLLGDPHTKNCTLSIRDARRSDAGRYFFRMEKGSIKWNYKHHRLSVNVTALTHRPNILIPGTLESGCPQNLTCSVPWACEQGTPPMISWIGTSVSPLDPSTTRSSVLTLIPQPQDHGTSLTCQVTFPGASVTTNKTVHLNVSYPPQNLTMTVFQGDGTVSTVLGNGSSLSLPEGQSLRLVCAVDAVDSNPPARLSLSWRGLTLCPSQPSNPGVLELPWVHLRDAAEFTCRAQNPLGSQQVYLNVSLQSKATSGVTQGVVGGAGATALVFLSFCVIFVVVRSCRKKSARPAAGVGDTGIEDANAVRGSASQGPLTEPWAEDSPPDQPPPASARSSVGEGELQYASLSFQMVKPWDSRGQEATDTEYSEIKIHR
Chain of Protein translocase subunit SecA (Escherichia coli (strain K12)) (P10408 whole entry): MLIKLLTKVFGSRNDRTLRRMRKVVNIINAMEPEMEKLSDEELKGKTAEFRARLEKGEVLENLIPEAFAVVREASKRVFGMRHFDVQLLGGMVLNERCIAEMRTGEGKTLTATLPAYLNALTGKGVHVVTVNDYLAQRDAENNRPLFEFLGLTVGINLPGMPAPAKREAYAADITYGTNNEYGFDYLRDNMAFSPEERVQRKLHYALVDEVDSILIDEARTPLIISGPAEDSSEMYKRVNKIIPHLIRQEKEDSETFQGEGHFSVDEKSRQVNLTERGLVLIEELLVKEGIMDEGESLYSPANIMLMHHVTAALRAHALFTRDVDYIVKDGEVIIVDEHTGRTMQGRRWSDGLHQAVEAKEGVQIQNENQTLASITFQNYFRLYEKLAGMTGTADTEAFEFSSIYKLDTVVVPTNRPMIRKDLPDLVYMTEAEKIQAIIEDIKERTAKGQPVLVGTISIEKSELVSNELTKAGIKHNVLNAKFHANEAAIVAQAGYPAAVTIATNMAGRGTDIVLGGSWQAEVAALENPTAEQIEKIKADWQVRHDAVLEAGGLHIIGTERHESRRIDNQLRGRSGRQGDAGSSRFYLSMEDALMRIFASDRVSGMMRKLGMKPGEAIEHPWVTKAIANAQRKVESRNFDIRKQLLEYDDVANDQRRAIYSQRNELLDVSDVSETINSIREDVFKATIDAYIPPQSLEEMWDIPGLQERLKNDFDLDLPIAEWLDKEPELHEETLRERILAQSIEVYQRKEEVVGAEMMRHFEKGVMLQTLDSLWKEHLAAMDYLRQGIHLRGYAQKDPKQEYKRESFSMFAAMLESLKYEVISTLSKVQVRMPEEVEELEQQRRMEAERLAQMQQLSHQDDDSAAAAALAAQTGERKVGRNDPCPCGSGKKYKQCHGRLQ

Consider `c1ccc(-c2nc(CN3CCCC(Cn4cncn4)C3)co2)cc1` (stereo not drawn), for which the Percent Effect in [1] was -0.495%; in [2], 29.1%; in [3], -4%; in assay [4], -3.43%; in assay [5], 1.54%; in assay [6], -5.81%. For the same molecule, the Percent Effect was 18.2% in [7]; 14.8% in assay [8]; 6.25% in [9]; 10.1% in assay [10]; -13.6% in [11].
`CCc1nnsc1C(=O)N1CCCN(Cc2nccn2C)CC1`: the Percent Effect is -2.29% in [1]; -96.1% in assay [2]; 4.85% in assay [3]; 9.93% in assay [4]; 3.04% in assay [5]; 0.632% in [6]. The Percent Effect was 2.18% in [7]; 3.59% in assay [8]; 1.91% in [9]; -2.35% in assay [10]; -8.53% in assay [11].
Regarding `CN(Cc1ccco1)C[C@H]1OC[C@@H]2CCN(Cc3nccs3)C[C@@H]21`, the Percent Effect in assay [1] was -6.74%; in assay [2], 16%; in assay [3], -3.04%; in assay [4], -3.48%; in assay [5] it was 5.41%; in assay [6] it was -45%. The Percent Effect in assay [7] was 16.1%; in assay [8] it was 7.21%; in [9], 2.08%; in [10] it was 10%; in [11], -6.67%.
Regarding `Cc1cccc(C(=O)N2CCN(S(C)(=O)=O)[C@@H](C)C2)c1C`, the Percent Effect is -5.53% in assay [1]; -2.74% in assay [2]; 15.2% in assay [3]; -4.05% in [4]; -1.57% in assay [5]; -2.27% in assay [6]. The Percent Effect worked out at 0.71% in assay [7]; 9.6% in [8]; 0% in assay [9]; 0% in [10]; 0.913% in [11].
For `Cc1cc(NC(=O)CN(C)C2CCCN(c3cccnn3)C2)n(C)n1` (stereo not drawn), the Percent Effect in [1] was -4.44%; in [2], 7.89%; in assay [3], -28.4%; in assay [4], 2.85%; in assay [5], 12.2%; in assay [6] it was -1.8%. Besides, the Percent Effect in assay [7] is 10.6%; in [8], -5.3%; in assay [9], 4.43%; in assay [10], 13.6%; in assay [11], 6.51%.
Take `CCNC(=O)CN1CCCN(C(=O)C2CCCc3[nH]ncc32)CC1` (stereo not drawn): the Percent Effect in [1] is -3.9%; in [2], 8.11%; in assay [3], -2.94%; in assay [4] it was 6.84%; in assay [5], 1.66%; in assay [6], 5.21%. For the same molecule, the Percent Effect in [7] is 5.75%; in assay [8] it was -11.9%; in [9] it was 3.23%; in assay [10] it was 8.64%; in assay [11], -4.21%.
For `CC(Cn1cccn1)NC(=O)NCCc1cnn(C)c1` (stereo not drawn), the Percent Effect in [1] is 1.95%; in assay [2], 2.53%; in assay [3] it was -9%; in [4] it was -14.8%; in assay [5], -9.91%; in assay [6], 0.38%. Besides, the Percent Effect in [7] was 10.7%; in assay [8] it was 24.5%; in assay [9], 5.42%; in [10] it was 8.86%; in [11] it was -3.48%.
Take `CC(C)N(C)CC(=O)NC1CCc2nccn2C1` (stereo not drawn): the Percent Effect in [1] is -0.518%; in assay [2] it was -5.33%; in assay [3], 4.88%; in assay [4], -4.8%; in assay [5] it was -4.38%; in [6], -5.21%. The Percent Effect in [7] is 3.14%; in assay [8] it was 31.6%; in [9], -2.73%; in [10], -6.17%; in [11], 2.61%.
